ELG1 genotoxic: genotoxicity induction in ELG1-luciferase HEK293T cells; Potency, µM (titrated, usually from 46 µM), inactives show at the top dose activity change, positive = activation, usual class: activators; 330,000 compounds, 1.3% hits; HEK293T ELG1-luciferase reporter, luminescence, 16 h; note: % of control where 0% means no effect; nearly all actives have a fitted effect of over 60% in size
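Genotoxicity was scored as increased ELG1-luciferase reporter signal, measured by ONE-Glo luminescence (30 min, room temperature). Compound or vehicle exposure of the HEK293T reporter cells lasted 16 hr at 37°C.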
NPC1 promoter act: NPC1 promoter activation. Huh7 NPC1 promoter luciferase reporter, 24 h. Potency, µM (highest dose often 9.22 µM), for the others: at the top dose activation, actives largely listed as activators. 320,000 compounds, 2.4% hits. AID 485313; note: % of control where 0% means no effect; nearly all actives have a fitted effect of over 60% in size
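Compounds in DMSO were transferred onto Huh7 NPC1-luciferase reporter cells pre-incubated 2 h; after 24 h at 37 °C, Amplite reagent was dispensed and luminescence recorded 10 min later.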
SMN2 splice enh: SMN2 splice variant enhancement. Potency, µM (titrated, usually from 46.1 µM), for the others: at the highest dose activity change, positive = activation, hits mostly activators. 210,000 compounds, 2.8% hits. HEK293 SMN2-luciferase splicing reporter, luminescence, 30-36 h; note: % of control where 0% means no effect; nearly all actives have a fitted effect of over 55% in size
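HEK293 cells carry an SMN2 minigene-luciferase reporter in which exon 7 inclusion puts luciferase in frame. Cells were seeded at 2000 cells/well, attached for 10-12 hours, then exposed to compounds for 30-36 hours at 37C before ONE-Glo luminescence.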
Rab9 prom act: activators of Rab9 promoter; Potency, µM (series often up to 9.22 µM), for the others: at the top dose activation, negative = inhibition, actives largely listed as activators; Huh7 Rab9 promoter-luciferase reporter, luminescence, 24 h; 320,000 compounds, 2.8% hits; note: % of control where 0% means no effect; nearly all actives have a fitted effect of over 60% in size
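Quantitative HTS format; Huh7 Rab9-luciferase reporter cells (1500/well) receive compound 2 h post-plating, incubate 24 h at 37 °C, then get luciferase reagent for 10 min before luminescence reading.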
FLuc counter: firefly luciferase modulation, counter-screen for miR-21 project. P08659. purified FLuc, Km substrates, luminescence inhibition. Potency, µM (highest dose often 57.5 µM), inactives show top-dose activity change, negative = inhibition, usual class: inhibitors. 360,000 compounds, 6.9% hits;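 note: plate controls were vehicle for no effect and reference inhibitor for full effect; nearly all actives have a fitted effect of over 55% in size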
Target sequence (P08659 whole entry, looked up): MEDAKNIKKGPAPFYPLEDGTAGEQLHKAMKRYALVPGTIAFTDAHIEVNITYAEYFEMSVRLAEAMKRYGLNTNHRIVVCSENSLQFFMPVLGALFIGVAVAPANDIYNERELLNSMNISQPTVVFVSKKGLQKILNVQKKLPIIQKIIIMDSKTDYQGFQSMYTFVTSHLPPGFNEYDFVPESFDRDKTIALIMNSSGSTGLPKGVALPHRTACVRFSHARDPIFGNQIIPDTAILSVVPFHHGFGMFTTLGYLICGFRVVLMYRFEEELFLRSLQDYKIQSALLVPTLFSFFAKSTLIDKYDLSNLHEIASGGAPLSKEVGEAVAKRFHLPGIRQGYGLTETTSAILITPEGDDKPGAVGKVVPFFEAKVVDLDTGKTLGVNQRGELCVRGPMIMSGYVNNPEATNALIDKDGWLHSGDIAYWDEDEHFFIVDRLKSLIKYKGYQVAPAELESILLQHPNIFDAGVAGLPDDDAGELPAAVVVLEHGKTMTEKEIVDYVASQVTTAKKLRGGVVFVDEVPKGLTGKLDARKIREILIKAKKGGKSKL
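Purified P. pyralis luciferase (10nM final) with 10uM D-luciferin and 10uM ATP (Km levels) in 50mM Tris acetate pH 7.5, 10mM Mg acetate, 0.01% Tween-20, 0.05% BSA; qHTS 6-point titration, ~60 µM downward; luminescence read.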
ELG1 DNA repair: ELG1-dependent DNA repair inhibition; HEK293T ELG1-luciferase reporter, luminescence, 16 h; DNA damage induced by 5-fluorouridine; Potency, µM (doses to about 46.1 µM), inactives show top-dose activity change, negative = inhibition, hits mostly inhibitors; 330,000 compounds, 2.3% hits; note: % is set by controls: 0 for no effect and ±100 for the full control effect; nearly all actives have a fitted effect of over 55% in size
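Step one: seed 2,000 cells per well. Step two: pin-transfer compound or DMSO alongside 5-fluorouridine. Step three: incubate 16 hr, 37 °C, 5% CO2. Step four: add ONE-Glo, wait 30 min, read luminescence.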
* marks the source's active call; other numbers are inactive results; ? = inconclusive; / = no result given. Rows were chosen to be rich in hits. Some 9.2% of all compounds tested hit in one or more screens of this group. Calls come from the whole dose curve; as a rule, active = well fitted curve in the direction sought with a large enough effect; inconclusive = small, poorly fitted or top-dose-only effect, or another doubt; inactive = no such curve, though single readings can be large; an effect the other way counts as inactive or inconclusive. Potency is the fitted concentration of half-maximal effect.

SMILES	ELG1 genotoxic	NPC1 promoter act	SMN2 splice enh	Rab9 prom act	FLuc counter	ELG1 DNA repair
COc1ccc(NC(=O)C(NC(=O)C2CCC(C)CC2)C(C)C)cc1 (stereo not drawn)	/	/	5%	/	-1%	/
O=C(Nc1ccc(S(=O)(=O)N2CCCCC2)cc1)c1ccncc1	0%	-3%	/	-6%	-1%	?
COC(=O)c1ccc(NC(=O)CCn2cnnn2)c(C)c1	/	/	-2%	/	-1%	/
O=C(Nc1cccc(O)c1)C(=O)Nc1ccccn1	?	?	10µM*	3.5µM*	1.5µM*	?
CC(C)C(=O)NC(=S)Nc1ccc(S(=O)(=O)NC2CCCCC2)cc1	-7%	-4%	/	-9%	-4%	12µM*
CC(=O)c1ccc(Nc2nc(=O)c3cccnc3s2)cc1	/	/	?	/	-10%	/
Cc1cccc(N=C2NN=C(c3ccc4c(c3)OCCO4)CS2)c1	?	2.8µM*	-3%	2.8µM*	1.2µM*	?
CCOc1ccc(N=Nc2c(=O)[nH]n3c(=O)cc(C)[nH]c23)cc1	?	?	?	2.8µM*	4.8µM*	?
CCOC(=O)c1cc(C)n(CC2CCC(C(=O)Nc3ccc(OC)cc3)CC2)c1C (stereo not drawn)	/	/	/	/	-4%	/
COc1ccc(/C=C2\SC(=O)N(CCNC(=O)C3=COCCO3)C2=O)cc1	16µM*	2%	/	28%	?	?
C=CCn1c(N)c(C(=O)OCCC)c2nc3ccccc3nc21	-4%	3%	/	6%	-8%	16µM*
O=C(C1CCCN(S(=O)(=O)c2cccc3nsnc23)C1)N1CCN(c2ccccc2)CC1 (stereo not drawn)	/	/	-36%	/	-8%	/
COc1ccccc1N1CCN(S(=O)(=O)c2c(C)sc3ncn(CC(=O)Nc4ccc(C(C)C)cc4)c(=O)c23)CC1	/	/	0%	/	-6%	/
Cc1cccc(C2c3[nH]c4ccccc4c3CCN2C(=O)Cc2nc(-c3ccccc3)n[nH]2)n1 (stereo not drawn)	-9%	-3%	/	-4%	4%	18µM*
O=C(CCc1ccccc1)OCC(=O)c1ccc([N+](=O)[O-])cc1	2%	-5%	3%	1%	-1%	-7%
CCN(CC)S(=O)(=O)c1ccc2oc(SCC(=O)Nc3cc(C)on3)nc2c1	-1%	-6%	/	-2%	-1%	10µM*
CN1CCN(c2ccc(C(=O)c3ccc(F)cc3)cc2)CC1	13µM*	?	?	3.2µM*	11µM*	?
CC(=O)c1cccc(NC(=O)CSc2n[nH]c(-c3ccncc3)n2)c1	2%	1%	/	-12%	?	14%
Cc1ccc(S(=O)(=O)N(C)C)cc1NC(=O)COC(=O)/C=C/c1ccc2c(c1)OCO2	0%	-1%	3%	1%	21µM*	8%
Cc1ccc(/C=C/c2nc3ccccc3c(=O)[nH]2)cc1	?	0.5µM*	/	0.35µM*	0.15µM*	?
CCN(Cc1ccccc1)C(=O)c1cc(-c2ccccc2)n[nH]1	/	/	/	/	15µM*	/
O=C(NCc1ccccn1)C(=O)N/N=C/c1ccc2c(c1)OCO2	5%	-2%	/	10%	17µM*	-10%
Cc1cccc(NS(=O)(=O)c2ccc3c(c2)CCN3C(=O)C2CCC2)c1	/	/	-58%	/	-12%	/
O=C(Cn1c(=O)n(Cc2ccc(C(=O)NCc3ccc4c(c3)OCO4)cc2)c(=O)c2ccccc21)Nc1ccc(F)cc1F	/	/	-12%	/	4%	/
O=C(Nc1ccc2oc(-c3ccc(Cl)c(Cl)c3)nc2c1)c1ncn[nH]1	?	0.5µM*	-22%	0.71µM*	?	?
CC1CC1C(=O)OCC(=O)Nc1cccc(Br)c1 (stereo not drawn)	2%	0%	/	0%	?	17%
Cc1ccc(OCCn2nnc3ccccc32)cc1C	?	2.5µM*	/	2.5µM*	21µM*	?
CCOC(=O)N1N=C(c2ccc(OC)cc2)CC1(O)C(F)(F)F (stereo not drawn)	?	1.1µM*	/	0.89µM*	3.4µM*	?
Cc1ccc(-c2nnn3c2nc(NCc2ccc4c(c2)OCO4)c2ccccc23)cc1	/	/	2%	/	3%	/

Assay outcomes deposited in PubChem BioAssay by National Center for Advancing Translational Sciences (NCATS).
